Rows were chosen to be rich in hits. Some 10% of all compounds tested hit in one or more screens of this group.
G9a inh: inhibitors of human histone lysine methyltransferase G9a; G9a H3K9 monomethylation, AlphaScreen, 2 h; Potency, µM (top dose mostly 102 µM), hits mostly inhibitors; 8.8% of 350,000 active; note: nearly all actives have a fitted effect of over 75% in size
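G9a (20 nM) was preincubated 15 min with compound, then reacted 2 h at room temperature with 500 nM biotin-H3K9 peptide and 20 µM SAM. Monomethyl-H3K9 detected by AlphaScreen using anti-H3K9me1 antibody.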
VDR inhibitor: vitamin D3 receptor (human) inhibition; Potency, µM, actives largely listed as inhibitors; P11473; 0.93% of 400,000 active; AID 504847; VDR-SRC2-3 peptide fluorescence polarization, 2 h
Target sequence (P11473 whole entry, looked up): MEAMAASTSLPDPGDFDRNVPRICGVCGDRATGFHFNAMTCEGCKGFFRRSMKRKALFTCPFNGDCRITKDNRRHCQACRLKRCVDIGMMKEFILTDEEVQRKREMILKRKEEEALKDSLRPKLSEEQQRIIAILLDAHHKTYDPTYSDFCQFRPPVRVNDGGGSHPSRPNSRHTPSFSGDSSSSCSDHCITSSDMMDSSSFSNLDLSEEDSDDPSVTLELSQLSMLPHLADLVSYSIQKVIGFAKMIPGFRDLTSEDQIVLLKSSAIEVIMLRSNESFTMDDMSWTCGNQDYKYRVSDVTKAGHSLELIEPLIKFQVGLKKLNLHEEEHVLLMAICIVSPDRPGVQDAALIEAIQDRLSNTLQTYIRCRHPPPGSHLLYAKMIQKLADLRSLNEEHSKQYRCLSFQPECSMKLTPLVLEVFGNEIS
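Fluorescence polarization assay of small-molecule disruption of VDR binding to coregulator peptide SRC2-3. Compounds and controls pin-transferred, then read after 2 h incubation at ambient room temperature.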
Sfp PPTase inh: inhibitors of Bacillus subtilis Sfp phosphopantetheinyl transferase; Potency, µM, usual class: inhibitors; 3.5% of 310,000 active; Biochemical Sfp PPTase activity, qHTS;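 note: the enzyme is Sfp with the accession as filed and its product quenches rhodamine fluorescence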
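Fluorescence-quenching assay: 15 nM Sfp-PPTase preincubated 15 min at room temperature with compound, then 5 uM rhodamine-CoA and 12.5 uM BHQ-2-labelled YbbR peptide added. Fluorescence (ex 525/em 598 nm) read at start and after 30 min; difference gives rate.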
CCT modulator: cytosolic chaperonin activity modulation; purified chaperonin ATPase assay, HTRF ADP detection, 30 min; 0.3% of 360,000 active; activity change, % (test concentration not listed), hits read low; in the data active = activity change below about -30%
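First, chaperonin was dispensed at 40 nM or 20 nM final depending on batch activity. Next, compounds were pinned at 76 uM and ATP added at 10 uM. After 30 min at 37 °C, ADP detection reagents ran 30 min at ambient temperature.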
PLK1 PBD inh: blocks phosphopeptide binding to human PLK1 polo-box domain; AID 720504; Potency, µM, hits mostly inhibitors; Plk1 PBD binding of FITC phosphopeptide, fluorescence polarization; 2.8% of 360,000 active; P53350; note: series mostly up to about 57 µM; nearly all actives have a fitted effect of over 65% in size
Mm-Cpn inhibitor: M. maripaludis TRiC chaperonin inhibition | purified Mm-Cpn ATPase, ADP Transcreener TR-FRET | 0.031% of 330,000 active | Potency, µM (doses to about 76.9 µM), hits mostly inhibitors; note: nearly all actives have a fitted effect of over 80% in size
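Eu-cryptate anti-ADP/ADP-d2 competition gives a ratio inversely related to ADP. Enzyme at 25 nM was pre-exposed to compound for 10 min, then given 10 uM ATP for 30 min, 37°C throughout.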
A number is an active result; – = inactive; ? = inconclusive; · = no result given; ! = a repeat was not active; [ ] = another dose, or the depositor's remark. Unless noted, calls come from the whole dose curve; as a rule, active = well fitted curve in the direction sought with a large enough effect; inconclusive = small, poorly fitted or top-dose-only effect, or another doubt; inactive = no such curve, though single readings can be large; an effect the other way counts as inactive or inconclusive.

SMILES	G9a inh	VDR inhibitor	Sfp PPTase inh	CCT modulator	PLK1 PBD inh	Mm-Cpn inhibitor
Cc1nn(CCc2n[nH]c(=S)n2-c2cccc(Cl)c2)c(C)c1[N+](=O)[O-]	1.12µM	–	–	–	–	–
CCCN1C[C@H](C)N([C@H](c2ccc(C(=O)N(CC)CC)cc2)c2cccc(OC)c2)C[C@H]1C	–	?	–	·	·	·
O=C(Nc1cccnc1)c1c(O)c2c(n(Cc3ccccc3)c1=O)CCCC2	–	–	–	–	–	–
O=[N+]([O-])c1ccc(N2CCCC2)c(F)c1Br	?	–	–	–	–	–
Cc1cccc(C(=O)NC(Oc2ccccc2)C(Cl)(Cl)Cl)c1 (configuration not stated)	–	?	–	–	15µM	–
CCCCn1c(O)c(C(C)=NCCN2CCCCC2)c(=O)[nH]c1=O	28.2µM	–	–	–	?	–
Cc1cc(Oc2cc(NN3CCCCC3)c([N+](=O)[O-])cc2[N+](=O)[O-])ccc1[N+](=O)[O-]	7.08µM	–	–	–	–	–
CCOc1cc(C2C(C#N)=C(N)Oc3c2c(=O)oc2ccccc32)ccc1OC(=O)c1cccs1 (configuration not stated)	–	–	50.1µM	–	–	–
Cc1ccc2c(=O)n(-c3cccc(Cl)c3)c(=O)[nH]c2c1	?	–	·	·	·	·
Cc1[nH]c2ccc(OCc3ccccc3)cc2c1CCN	50.1µM	–	–	–	–	–
O=C(Nc1ccc(F)cc1)c1c(O)c2c(n(Cc3ccccc3)c1=O)CCCC2	–	–	–	–	26.7µM	–
Nc1ccc(C2(c3ccc(N)cc3)c3ccccc3-c3ccccc32)cc1	–	?	–	–	–	–
CC(C)(O)[C@@H]1C2OC(=O)[C@@H]1[C@]1(O)C[C@H]3O[C@]34C(=O)O[C@H]2[C@]14C	·	–	–	·	·	·
Clc1ccc(C(c2ccc(Cl)cc2)n2cc[n+](CC(OCc3ccc(Cl)cc3Cl)c3ccc(Cl)cc3Cl)c2)cc1 (configuration not stated)	17.8µM!	–	?	–	–	–
CN1CCN(Cc2ccc(Br)s2)CC1	3.98µM	–	?	–	–	–
Cc1[nH]c2ccc(O)cc2c1CCN	3.55µM	–	?	–	–	–
COP(=S)(OC)SCn1nnc2ccccc2c1=O	·	22.4µM	22.4µM	–	8.44µM	·
CCOP(=O)(OCC)/C(=N/OC(=O)c1ccc(Cl)cc1Cl)C(N)=O	50.1µM	?	–	–	?	–
C[N+]1=C2CCCCCN2C(O)(c2ccccc2)C1 (configuration not stated)	31.6µM	–	–	–	–	–
Cc1cccc(NC(=O)Cn2cc(C(=O)C3CC3)c3ccccc32)c1C	–	–	?	–	–	–
CC(N)Cc1ccccc1Sc1ccc(O)cc1 (configuration not stated)	35.5µM	·	–	·	·	–
C=CCn1c(O)c(C(C)=NCCN2CCCCC2)c(=O)[nH]c1=O	?	–	–	–	–	–
CCS(=O)CCSP(=O)(OC)OC (configuration not stated)	·	?	–	·	·	·
CC1CCCN(CC(=O)N2CCCc3ccccc32)C1 (configuration not stated)	–	–	–	–	–	–
COc1ccc(CCNC(=O)CCS(=O)(=O)c2ccc3c(c2)oc(=O)n3C)cc1OC	–	–	–	–	–	–
SMILES	G9a inh	VDR inhibitor	Sfp PPTase inh	CCT modulator	PLK1 PBD inh	Mm-Cpn inhibitor
CCOC(=O)CSc1nn(-c2ccccc2)c(=S)s1	–	–	–	–	–	–
Cc1cc2c(cc(C(=O)N3CCC(C(=O)NC4CCCC4)CC3)n2Cc2c(F)cccc2Cl)o1	–	–	50.1µM	–	–	–
c1ccc2c(c1)OCC(C1=NCCN1)O2 (configuration not stated)	28.2µM	–	–	–	–	–
CC(C)CC1C(=O)N2CCCC2C2(O)O[C@@](NC(=O)C3C=C4c5cccc6[nH]c(Br)c(c56)CC4N(C)C3)(C(C)C)C(=O)N12 (some centres not stated)	?	?	–	·	·	·
O=C(C(=O)N1CCOCC1)c1cn(Cc2c(F)cccc2Cl)c2ccccc12	–	–	–	–	–	–
COC(=O)CSc1n[nH]c(=S)s1	7.94µM	–	?	–	18.9µM	–
COc1cc(OC)c2c(c1)OC(c1ccc(OC)c(OC)c1)C(O)C2 (configuration not stated)	–[2.33 µM]	–	–	·	·	·
O=[N+]([O-])c1cccc(NP(=O)(N2CC2)N2CC2)c1	·	–	·	–	–	·
CN1C[C@H](CO)C=C2c3cccc4[nH]cc(c34)C[C@@H]21	?	–	–	·	·	·
Nc1ccc2c3c(cccc13)-c1ccccc1-2	·	–	·	–	9.47µM	·
CCCCC/C=C\C/C=C\C/C=C\C/C=C\CCCC(=O)Nc1ccc(O)cc1C	–	–	–	·	·	·
Cc1c(C(=O)c2cccc3ccccc23)c2cccc3c2n1[C@@H](CN1CCOCC1)CO3	?	–	–	·	·	·
CC(Cc1ccccc1Sc1ccc(O)cc1)N(C)C (configuration not stated)	–[2.33 µM]	–	–	–	–	–
CN(C)c1ccc(P(=O)(Nc2ccc([N+](=O)[O-])cc2)N2CCOCC2)c(NC(=O)c2cccs2)c1 (configuration not stated)	44.7µM	–	–	–	–	–
CC(=O)O[C@H]1C[C@H](O[C@H]2[C@@H](O)CC(O[C@H]3[C@@H](O)C[C@H](O[C@H]4CC[C@@]5(C)[C@H](CC[C@@H]6[C@@H]5CC[C@]5(C)[C@@H](C7=CC(=O)OC7)CC[C@]65O)C4)O[C@@H]3C)O[C@@H]2C)O[C@H](C)[C@H]1O[C@@H]1O[C@H](CO)[C@@H](O)[C@H](O)[C@H]1O (some centres not stated)	–[12.7 µM]	–	–	·	·	·
Cn1c(=O)oc2cc(S(=O)(=O)NCc3cccnc3)ccc21	·	–	79.4µM	–	–	–
CNC(=O)Oc1cccc2ccccc12	–	14.1µM!	–	–	–	–
CN(C)c1ccc(/C=C2\CCCN=C2c2cccnc2)cc1	·	·	–	·	·	·
COc1ccc(C(=O)Oc2cccc3cccnc23)cc1S(=O)(=O)N1CCOCC1	–	–	44.7µM	–	–	–
CCC(C)(C)O	·	–	–	·	·	·
O=C(O)C1Cc2ccccc2N2CCCC12 (configuration not stated)	39.8µM	–	–	–	–	–
c1cc2n(c1)-c1c(ccc3c1OCO3)CNC2c1ccc2c(c1)OCO2 (configuration not stated)	12.6µM	–	–	–	–	–
CC(=NCCN1CCCCC1)c1c(O)n(Cc2ccccc2)c(=O)[nH]c1=O	39.8µM	–	–	–	–	–
NC(N)=NOCC[C@H](N)C(=O)O	31.6µM!	–	–	·	·	·

Screens (PubChem BioAssay)
